# Laboratory results: ChEMBL document CHEMBL1157539, “Thousands of chemical starting points for antimalarial lead identification” (Nature, 2010)
# Tested on: HepG2
# Test: GSK_TCMDC: Percent inhibition of human HepG2 cell line. Test compounds present at 10uM.
# Format: functional
row,SMILES,Inhibition
1,CC(C)C(=O)n1ncc2c3c(N)nc(N)nc3ccc21,0%
2,O=C(Nc1ccccc1)Nc1cccc(-c2cc(CNCCc3ccccc3)sc2-c2ccncc2)c1,14%
3,CON=Cc1sc(CNCCCN=c2cc(O)c3ccccc3[nH]2)c(C)c1Br.Cl,0%
4,N#Cc1ccc(N2CCN(Cc3ccc(-c4ccc(-c5nc6ccccc6[nH]5)s4)cc3)CC2)nc1.O=C(O)C(F)(F)F,17%
5,O=C(c1ccc(-c2cnc3[nH]cc(-c4ccc(C(=O)N5CCOCC5)cc4)c3c2)cc1)N1CCOCC1,19%
6,Cc1ccc(C)c(NC(=O)NCCNc2ccnc(Nc3ccc(F)cc3)n2)c1,21%
7,CS(=O)(=O)c1ccc(CCNCc2ccc(-c3ccc(CN(C(=O)c4ccc(Cl)nc4)C4CCN(Cc5ccccc5)CC4)cc3)nc2)cc1.O=C(O)C(F)(F)F,24%
8,O=C(COc1ccc(C(=O)c2ccccc2)cc1)Nc1nccs1,0%
9,O=C(Cc1c[nH]cn1)Nc1cccc(-c2cccc(-c3nc4ccccc4[nH]3)c2)c1,24%
10,COc1ccc(CNCc2ccccc2)cc1-c1ccc(S(=O)(=O)NCCN2CCCC2)s1.O=C(O)C(F)(F)F,32%
11,CN(C)c1cccc2c1nc(-c1ccco1)n2CC1CCCN1.O=C(O)C(F)(F)F (stereo unspecified),0%
